# Only some compounds are listed: those with a hit (about 4.6% of all), similar ones and a draw of the others.
# D1 antag: Antagonist of Human D 1 Dopamine Receptor: qHTS; D(1A) dopamine receptor (Homo sapiens), P21728; HEK293 TREx D1 cells, calcium flux, dopamine EC80; active compounds read low; activity change, negative = inhibition, % at 10 µM; 360,000 compounds, 3.2% hits; AID 504652, 2011; in the data active = activity change below about -30%; note: % is set by controls: 0 for no effect and ±100 for the full control effect
# Target sequence (P21728 whole entry, looked up): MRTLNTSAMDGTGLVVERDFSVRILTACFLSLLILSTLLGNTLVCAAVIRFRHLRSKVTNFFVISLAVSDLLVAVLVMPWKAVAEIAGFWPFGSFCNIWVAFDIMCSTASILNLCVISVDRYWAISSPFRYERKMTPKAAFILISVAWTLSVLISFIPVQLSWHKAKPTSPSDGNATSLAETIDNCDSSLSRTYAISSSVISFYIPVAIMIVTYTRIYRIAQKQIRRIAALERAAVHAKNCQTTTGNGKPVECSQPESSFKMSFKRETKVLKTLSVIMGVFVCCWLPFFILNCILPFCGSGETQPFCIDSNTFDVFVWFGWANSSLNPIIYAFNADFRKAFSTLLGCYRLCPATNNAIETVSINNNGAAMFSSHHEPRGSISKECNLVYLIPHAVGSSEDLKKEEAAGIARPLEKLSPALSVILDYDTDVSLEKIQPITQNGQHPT
#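 Using tetracycline-induced force-coupled D1 Hek293 cells and a calcium dye, signals were followed for 180 s after compound, then for 180 s after EC80 dopamine, to detect inhibitors.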
# TRHR PAM: qHTS for Small Molecule Agonists and Allosteric Enhancers of Human TRH Receptor: Primary Screen for Enhancers | Thyrotropin-releasing hormone receptor (Homo sapiens), P34981 | TRHR cells, fluo-8 calcium fluorescence, EC20 TRH enhancement | enhancement, % at 2 µM | 360,000 compounds, 0.66% hits; in the data active = enhancement above about 30%; note: 0% is about no effect
#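 Enhancer read-out: after compound pinning and an initial kinetic agonist-mode read, an EC20 of TRH (10 nM final) was injected and fluo-8 calcium signal (Ex 480/Em 530) followed at 1 s/cycle for 100 cycles in TRHR-expressing cells.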
# D1 ag: Allosteric Agonists of the Human D1 Dopamine Receptor: qHTS; 360,000 compounds, 1% hits; HEK293 T-REx D1 cells, calcium flux, agonist mode; D(1A) dopamine receptor (Homo sapiens), P21728; activation, % at 2 µM; note: 0% is about no effect
#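 Tetracycline-induced HEK293 TREx D1 cells, force-coupled to calcium signalling, were dye-loaded with a no-wash calcium kit. Compound was pin-added after a 10 s baseline. Fluorescence was read kinetically at 1 cycle/s for 180 s, with calcium rises flagged as agonism.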
# D1 potentiator: Potentiators of Human D1 Dopamine Receptor: qHTS; D(1A) dopamine receptor (Homo sapiens), P21728; 360,000 compounds, 0.036% hits; HEK293 TREx D1 cells, calcium flux, dopamine EC20 potentiation; potentiation, % at 10 µM; in the data active = potentiation above about 30%; note: 0% is about no effect
# TRHR agonist: qHTS for Small Molecule Agonists and Allosteric Enhancers of Human TRH Receptor: Primary Screen for Agonists. TRHR cells, calcium flux fluo-8, FDSS agonist mode. activation, % at 2 µM. Thyrotropin-releasing hormone receptor (Homo sapiens), P34981. AID 493084, 2011. 360,000 compounds, 0.18% hits; note: 0% is about no effect
#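 Fluo-8-loaded TRHR cells; 10 s baseline, compound added, kinetic Ca2+ fluorescence read 1/s, agonist mode.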
# * marks the source's active call; other numbers are inactive results; nt = no result given; ! = repeats disagree. Cut-off read from the data, not from the text of the source, unless noted: active = activation above about 30%; inactive = the rest.
SMILES,D1 antag,TRHR PAM,D1 ag,D1 potentiator,TRHR agonist
COc1ccc(CCNc2nccn(-c3ccc(C)c(C)c3)c2=O)cc1OC,-44*,14,4,-4,0
CCOC(=O)N1CCC(NC(=O)c2ccc(Cl)cc2)CC1,-8,0,3,-2,0
CCCCc1cc(=O)oc2cc(C)c3c(C)coc3c12,-5,-5,4,0,1
CN(CC(=O)NCc1ccc(F)cc1)S(=O)(=O)c1ccc2[nH]c3c(c2c1)CCCC3,-10,-2,1,-1,-1
Cc1ccc(Cc2cnc(NC(=O)c3ccc4c(c3)CC(c3ccccc3)OC4=O)s2)cc1 (configuration not stated),-31*,2,1,-3,-1
O=C(NCCN1CCOCC1)c1ccc(Cl)c(S(=O)(=O)N2CCCCC2)c1,-36*,0,3,7,0
Cc1cc2oc(=O)cc(CN3CCC(C)CC3)c2cc1Cl,3,30*,1,-7,0
CCN(C(=O)c1cnc(N2CCOCC2)c2ccccc12)c1cc(C)ccc1C,-43*,11,2,-2,0
COc1ccc(Nc2nc(-c3c[nH]c4ccccc34)cs2)cc1,-39*,7,3,-1,1
COc1cccc(C(=O)Nc2ccccc2C(=O)OCc2cc(=O)n3c(C)csc3n2)c1,14,0,0,0,0
COc1ccc(C2=Nn3c(nnc3-c3ccccc3OC)SC2)cc1,-27,-1,2,15,-1
CCCCCc1cc(=O)oc2c(C(CCN3CCCC(C)C3)c3cc(OC)c(OC)c(OC)c3)c(OC)cc(OC)c12 (configuration not stated),-47*,1,22,-10,0
COc1ccccc1OCC(=O)/C=C1/N(C)c2ccccc2C1(C)C,-49*,1,32*,-8,0
COc1ccc(Cc2nc(-c3ccc(-n4cccc4)cc3)no2)cc1OC,-39*,1,32*,5,0
COc1ccc(OC)c(NS(=O)(=O)c2ccc(N3CCCC3=O)cc2)c1,-9,34*,5,-8,0
Cc1ccc(S(=O)(=O)CCC(=O)c2cccc([N+](=O)[O-])c2)cc1,-32*,-3,4,-12,-1
O=C(NC(=S)Nc1ccc(F)c([N+](=O)[O-])c1)c1ccccc1F,-1,0,-3,6,-1
CCc1nc2ccc(C(=O)NCc3ccc(N(C)C)cc3)cc2nc1CC,-4,2,1,1,-1
Cc1ccc(NCc2ccccc2OCc2ccccc2F)cc1,6,4,4,-2,-1
Cc1ccsc1/C=N\NC(=O)c1cc(C(C)(C)C)[nH]n1,-39*,7,0,-8,-1
COc1ccc(C(=O)Nc2nnc(SCc3cc(=O)c4cc(C)ccc4[nH]3)s2)cc1OC,3,-1,-1,-3,0
Cc1ccc2cc(CCNS(=O)(=O)c3ccc(Cl)cc3)c(=O)[nH]c2c1C,-37*,-6,-2,-6,0
CCOc1ccc(CNC(=O)c2c(C)nn(-c3ccc(F)cc3)c2-n2cccc2)cc1,-13,5,15,0,2
CSc1ccc(/C=C/C(=O)c2ccc(NC(C)=O)cc2)cc1,-6,6,7,-4,1
CCN(CC)c1ccc(/C=C(/C#N)C(=O)NC(C)C)o1,-7,0,57*,-4,20
SMILES,D1 antag,TRHR PAM,D1 ag,D1 potentiator,TRHR agonist
Cc1ccccc1N1CCN(C2CCCN(C(=O)c3ccsc3)C2)CC1 (configuration not stated),-7,5,2,-5,-1
Cc1nn(-c2ccccc2)c2c1N(CCCC(=O)NCc1ccccc1)C(=O)CS2,-9,-3,0,1,0
O=C(O)c1c(-c2ccccc2)oc2ccc(OCc3c(F)cccc3Cl)cc12,0,13,36*,1,-1
O=C(O)CSCCc1ccccn1,-82*,-20,0,-7,0
O=C(Nc1ccc(F)c(F)c1)C1CCCN(S(=O)(=O)c2cccc3nonc23)C1 (configuration not stated),-13,0,33*!,-9,1
Cc1cc(C)nc(/N=C(\N)Nc2ccc(S(=O)(=O)O)cc2)n1,5,-12,2,-1,0
CCn1c(Oc2ccccc2C)nc2c1c(=O)n(C)c(=O)n2C,-4,-3,4,3,-2
COc1ccc(C(=O)N2CCC(C(=O)NCc3ccccn3)CC2)cc1,-31*,6,4,-12,0
CC1=C(C(=O)Nc2ccc(Cl)cc2)C(CC(C)C)n2nc(SCc3ccccc3C)nc2N1 (configuration not stated),-3,1,2,-2,1
Cc1ccc(C(=O)N/C(=C\c2cccs2)C(=O)NC2CCCCC2)cc1,5,40*,2,-1,1
Cc1ccccc1NC(=O)c1ccccc1NC(=O)c1cccs1,14,-5,-2,-5,-1
Cn1c(O)c(/C=C2\C=NN=C2c2ccccc2)sc1=S,-35*,-1,3,-7,0
COc1ccc(C(=O)C(C)OC(=O)CCN2C(=O)C3CC=CCC3C2=O)cc1 (configuration not stated),-35*,16,1,0,0
CCCN(Cc1cccs1)C(=O)Nc1cc(Cl)c(OC)cc1OC,-3,-11,2,-1,0
Cc1sc2ncnc(NCC3CCCO3)c2c1C (configuration not stated),-30*,2,12,-5,0
O=S(=O)(c1cccc(Cl)c1)n1c(/C=C/c2ccccc2Cl)nc2ccccc21,-33*,2,-2,-3,-1
CC1Cc2cc(S(=O)(=O)NCCc3ccccc3)ccc2N1C(=O)C1CC1 (configuration not stated),-3,-2,7,3,-1
Nc1ncnc2c1cnn2C1CCCCC1,4,6,0,6,-1
Cc1ccc(C)n1-c1ncn[nH]1,-4,30*,3,-12,0
CCCc1nc2ccc(N)cc2c(=O)n1Cc1ccccc1Cl,10,-5,1,1,0
COc1cccc(NC(=O)COc2ccccc2)c1,13,-5,3,10,-2
COC(=O)c1sc(NC(=O)C2CCCO2)c(C(=O)OC)c1C (configuration not stated),-5,32*,0,-2,-1

# Screening results deposited in PubChem by National Center for Advancing Translational Sciences (NCATS).
